Screening results (PubChem)
Rows were chosen to be rich in hits. Some 7% of all compounds tested hit in one or more screens of this group.
rCAG RNA binder – r(CAG) repeat RNA binding. TO-PRO-1 dye displacement fluorescence. actives 1.3% (n = 370,000). inhibition, % at 3 µM;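 active = inhibition above the plate cutoff, the mean of all test compounds on that plate plus 3 SD, cut at about 35% in these data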;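 note: 0% = DMSO alone and 100% = 100 µM mitoxantrone as full dye displacement; higher means more dye released from RNA so lower well fluorescence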
proKLK7 act – proKLK7 (human) activation, primary screen; P49862; purified proKLK7, EDANS-DABCYL substrate fluorescence; 100% is mature enzyme control, 0% vehicle; activation, % at 7 µM; actives 0.9% (n = 370,000); AID 652039;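 active = activation above the mean of all tested compounds plus 3 SD, computed per campaign excluding outliers beyond control limits, cut at about 13% in these data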
Target sequence (P49862 whole entry, looked up): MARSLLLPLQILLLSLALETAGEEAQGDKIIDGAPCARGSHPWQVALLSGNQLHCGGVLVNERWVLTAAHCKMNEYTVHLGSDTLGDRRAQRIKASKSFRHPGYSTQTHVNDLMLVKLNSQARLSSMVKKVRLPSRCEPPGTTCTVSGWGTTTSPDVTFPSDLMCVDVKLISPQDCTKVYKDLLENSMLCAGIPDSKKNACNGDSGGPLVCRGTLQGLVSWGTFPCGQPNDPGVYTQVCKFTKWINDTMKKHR
AHR activator – activators of human aryl hydrocarbon receptor; activation, % at 5 µM; AHR-responsive luciferase reporter cells, luminescence; actives 2.5% (n = 320,000); P35869; AID 2796; in the data active = activation above about 47%;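 note: 0% = vehicle wells and 100% = reference agonist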
ADAM17 inh – inhibits human ADAM17; P78536; recombinant ADAM17, EDANS/DABCYL FRET peptide cleavage; inhibition, % at 6.95 µM; actives 0.83% (n = 370,000);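 active = inhibition above the mean of compounds lying between control limits plus 3 SD, set per campaign, cut at about 8.5% in these data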;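 note: 0% = DMSO-only wells as the low control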
ADAM10 inh – ADAM10 inhibition, QFRET primary screen. AID 720582. inhibition, % at 7 µM. O14672. recombinant ADAM10, EDANS/DABCYL FRET peptide cleavage, 3 h. actives 0.62% (n = 370,000);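 active = inhibition above a per-campaign cutoff equal to the mean of compounds falling between control-based bounds plus 3 SD, cut at about 20% in these data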;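 note: 0% = DMSO wells while the 100% control is not disclosed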
GRIN3A LBD mod – modulators (binders) of human NR3A ligand-binding domain; Tm shift relative to glycine control, % at 25 µM; actives 2.5% (n = 340,000); AID 1259313; NR3A LBD differential scanning fluorimetry, Tm shift; 0% = protein alone, 100% = glycine-bound protein;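 active = melting temperature shift of at least 10% of the positive control shift, at one fixed dose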
proKLK7 act conf – proKLK7 activation, confirmation | shares compounds with proKLK7 act | purified proKLK7, EDANS-DABCYL substrate fluorescence; scaled: vehicle 0, mature enzyme 100 | activation, % at 7 µM | actives 68% (n = 3,200);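 active = activation, as change over the incubation, above the mean of all tested compounds plus 3 SD, cut at about 13% in these data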
EDANS-DABCYL int – fluorescence interference counter-screen for KLK7 activators | shares compounds with proKLK7 act | activation, % at 7 µM | actives 80% (n = 3,200) | EDANS-DABCYL substrate fluorescence interference, no enzyme, 4 h; solvent 0%, active enzyme control 100%;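 active = activation above the all-compound mean plus 3 SD, ignoring values outside control-based bounds, cut at about 4.8% in these data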;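 note: value is the 4 h activation minus the activation read at time zero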
K7 EDANS ctr – counter-screen for kallikrein-7 activators: EDANS-DABCYL interference, dose response | EDANS-DABCYL peptide fluorescence interference, no enzyme | actives 20% (n = 250) | EC50, µM | AID 720493 | shares compounds with proKLK7 act;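 active = compounds that raise the fluorescence signal in this interference counterscreen, with EC50 at or below 10 µM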;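 note: intact quenched peptide substrate alone read at 355 nm excitation and 520 nm emission; signal is fluorescence gain from T0 to T4 after four hours at room temperature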
An asterisk follows results filed as active; i = inactive; / = not tested or not shown; ! = repeats disagree.

SMILES	rCAG RNA binder	proKLK7 act	AHR activator	ADAM17 inh	ADAM10 inh	GRIN3A LBD mod	proKLK7 act conf	EDANS-DABCYL int	others
CCC(C)Nc1nc(C)nc2c1nnn2Cc1ccccc1 (centres undefined)	-0.9	0.2	/	1.1	5.5	/	/	/
CCN1c2ccccc2-c2nc3ccccc3n2C1c1ccco1 (centres undefined)	0.0	27.1*	14.2	i	i	-3.0	-9.2	-13.0
COc1ccc(NC(=O)Cn2nnc(C(=O)Nc3ccccc3C)c2N)cc1	7.2	-0.4	1.6	1.0	3.4	0.4	/	/
Cc1cc(=O)oc2c3c(cc(OCC(=O)NC(C)C)c12)OC(C)(C)CC3	-5.4	23.1*	/	i	i	-1.4	47.1*	63.2*
O=c1c2ccccc2oc2ccccc12	1.1	-1.1	/	-2.8	-12.8	/	/	/
COc1ccc(C(=O)Nc2nc(-c3cccs3)c(NC(C)=O)s2)cc1	5.1	9.1	20.3	-12.0	-11.2	1.7	/	/
COc1ccc(C)cc1NC(=O)C(Sc1nnnn1C)c1ccccc1 (centres undefined)	-3.3	-0.7	7.7	2.5	2.1	0.5	/	/
COc1ccc(CNC(=O)C[C@H]2C[C@H](C(=O)N(C(C)C)C(C)C)[C@@]3(C)c4[nH]c5cc(-c6ccco6)ccc5c4CCN3C2=O)cc1OC	5.3	12.9*	/	-82.8	-295.8	-1.1	11.6	10.0*
CS(=O)(=O)Nc1ccc(-c2cncc3nccn23)cc1	0.1	16.2*	/	-142.9	i	/	3.3	4.5*
Cc1cc(=O)oc2cc(OC(=O)c3ccccc3)ccc12	-0.9	117.2*	0.1	-297.3	i	-2.4	519.0*	376.8*
COc1cccc(N2CCN(CC(=O)NCc3c(F)cccc3F)CC2)c1	-1.9	0.1	/	-3.4	-8.9	/	/	/
O=c1oc2c(CN3CCOCC3)c(O)c(Cl)cc2c2c1CCCC2	4.7	53.2*	6.7	i	i	1.5	65.9*	67.4*
CN(C)CCCNC(=O)C[C@H]1C[C@H](C(=O)N2CCOCC2)[C@@]2(C)c3[nH]c4cc(-c5ccco5)ccc4c3CCN2C1=O	12.1	53.7*	/	-119.4	-405.7	-1.1	55.5*	56.6*
Cc1cccn2cc(-c3c[nH]c4ccccc34)nc12	1.2	16.3*	58.7*	-220.5	i	-1.1	6.2	2.1
O=C1N/C(=C/c2ccc(N3CCOCC3)o2)C(=O)N1c1ccccc1	7.5	20.4*	2.3	-6.6	-26.6	2.1	9.5	10.4*
Cc1cc(C(=O)Nc2ccc(S(=O)(=O)Nc3onc(C)c3C)cc2)c(C)o1	11.3	-0.6	0.9	-1.3	1.0	-0.8	/	/
CCC(Oc1ccccc1)C(=O)Nc1ccc(S(=O)(=O)Nc2cc(C)on2)cc1 (centres undefined)	4.4	-0.6	0.7	0.6	2.1	0.5	/	/
Oc1ccc2c(ccc3[nH]cnc32)c1	-0.1	0.1	30.2	-1.4	2.4	-5.2	/	/
COC(=O)[C@]12C[C@H](CC(=O)NCc3cccc4ccccc34)C(=O)N(Cc3ccc(Cl)cc3Cl)C1=C[C@H](C(C)C)O[C@@H]2C1CC1	5.9	0.1	/	-6.4	-3.1	/	/	/
COC(=O)c1cc2c(c3c4cc(F)ccc4n(S(=O)(=O)c4cccc(C)c4)c13)C(=O)N(Cc1ccc(C(F)(F)F)cc1)C2	12.2	0.5	/	-2.9	-2.3	/	/	/
COC(=O)c1ccccc1NC(=O)NCC1CCN(Cc2ccc(OC)cc2)CC1	1.7	0.1	/	-2.8	-4.1	/	/	/
N#Cc1c(N)n(-c2cccc(O)c2)c2nc3ccccc3nc12	9.7	116.6*	-1.5	i	i	-0.9	42.2*	47.0*
CN1/C(=C/C=C(C#N)C#N)C(C)(C)c2ccccc21	2.8	-0.1	-2.1	6.8	8.7	4.0	/	/
COc1ccc(CN2C(=O)Cc3c2nc(N)c2c(N)nc(N4CCOCC4)c(C#N)c32)cc1	27.3	55.1*	0.9	-108.3	-337.3	1.7	-48.1	-48.8
COc1cccc(NC(=O)c2cc(-c3ccc(OC)cc3OC)nc3ccccc23)c1	10.2	66.7*	16.4	-12.4	-17.1	0.2	-13.7	-12.5
SMILES	rCAG RNA binder	proKLK7 act	AHR activator	ADAM17 inh	ADAM10 inh	GRIN3A LBD mod	proKLK7 act conf	EDANS-DABCYL int	others
C#CCNC(=O)C[C@H]1C[C@@]2(C(=O)OC)C(=C[C@H](C(C)C)O[C@@H]2C2CC2)N(CCCCCCCC)C1=O	2.2	-0.4	/	-0.4	6.5	/	/	/
CN(C(=O)c1cn(C)c2ccccc12)c1ccc(Oc2cccnc2)cc1	0.2	0.3	/	-3.6	-10.0	/	/	/
Cc1cc(C)c2c(N)c3cccc(C)c3nc2n1	15.3	15.0*	68.8*	-263.9	i	-0.7	46.4*	41.5*
COc1cccc(OC)c1C(=O)Nc1nc(-c2ccccc2)cs1	3.6	0.4	-4.3	3.3	3.5	1.6	/	/
COc1cc(C)cc(C(=O)C=Cc2ccccc2)c1O	3.0	14.1*	/	-17.7	-57.2	16.9*	9.1	10.8*
CN(CC(=O)Nc1cccc2ccccc12)C(=O)/C=C/c1cccs1	0.6	-0.6	12.6	2.2	1.7	-5.9	/	/
Cc1ccccc1N1C(=O)CC(N(O)c2ccccc2)C1=O (centres undefined)	6.6	362.9*	3.4	4.3	-4.5	0.5	316.9*	330.3*
CC(=O)c1sc(Nc2cccc3ccccc23)nc1C	-2.0	-0.2	6.5	-4.2	-8.8	-1.8	/	/
COc1cc2c(cc1OC)C(Cc1ccc(O)cc1)N(C)CC2 (centres undefined)	-2.5	17.5*	-2.6	-10.9	-46.6	-6.8	68.3*	89.8*
CCCN(CCC)Cc1c(C(=O)N/N=C/C(C)=C\c2ccccc2)nnn1-c1nonc1N	4.1	-0.7	-8.7	1.4	5.6	1.3	/	/
COc1ccc2oc(C(=O)NCc3ccccc3CN3CCCC3)c(C)c2c1	0.7	-0.7	9.7	-24.7	-83.0	-1.7	/	/
Cc1c2c(n3c(nc4ccccc43)c1C#N)N(CCN(C)C)CC2	-2.4	113.9*	3.6	-482.2	i	0.2	-7.3	-2.5
COc1cccc(N=c2oc3cc(O)ccc3cc2C(=O)NCC2CCCO2)c1 (centres undefined)	22.0	65.7*	-1.5	i	i	-7.3	9.1	6.5*
COCCCNC(=S)N/N=C/c1ccc(N(C)C)cc1	-3.8	26.2*	31.4	-248.0	i	0.7	41.1*	40.5*
